Shown are actives, neighbours in structure and some others; about 1% of the full set was active somewhere.
KCNH2 3.1 block: qHTS for Inhibitors of KCHN2 3.1: Mutant qHTS | Potassium voltage-gated channel subfamily H member 2, brain isoform KCNH2 3.1 (human) | U2OS KCNH2 3.1, thallium flux FluxOr; stronger effect = lower value | activity change, % (tested at about 1.8 µM) | 340,000 tested, 0.95% active;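 active = maximum activity change below -70%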;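 also: thallium influx rate constant from kinetic fluorescence after stimulation buffer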
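FluxOr-based Tl+ influx in U2OS cells transduced with KCNH2 3.1 virus; rate constants normalized to DMSO controls.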
Glioma ERSR ind: qHTS for Inducers of the Endoplasmic Reticulum Stress Response (ERSR) in Human Glioma: qHTS; U87-MG GRP78 promoter luciferase reporter, 16 h; Potency, µM, most hits filed as activators; 420,000 tested, 0.02% active; AID 602332, 2012; active = well fitted activation curve with a large enough effect; also: series mostly up to about 76 µM; nearly all actives have a fitted effect of over 35% in size
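Stably transfected U87-MG glioma cells carrying a GRP78-based luciferase sensor; 16 h compound incubation. Luminescence end-point read 10 min after Bright-Glo addition at room temperature.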
TSG101-PTAP inh: qHTS Assay for Iinhibitors of HIV-1 Budding by Blocking the Interaction of PTAP/TSG101 | Tumor susceptibility gene 101 protein (Homo sapiens), Q99816 | Potency, µM (titrated, usually from 115 µM), usual class: inhibitors | 340,000 tested, under 10 active | Fluorescence polarization, FITC-PTAP peptide / Tsg101 binding; active = well fitted inhibition curve with a large enough effect in the main read-out, with a control signal flat, not every such curve was filed as active
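Tsg101 binding domain (10 uM final) was mixed with compound and a FITC-labeled PTAP peptide (50 nM final) in HEPES pH 7.5 buffer with NaCl, Tween 20, EDTA and TCEP; fluorescence polarization was read after 20 min at r.t.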
KCNH2 WT inh: qHTS for Inhibitors of KCHN2 3.1: Wildtype qHTS. Voltage-gated inwardly rectifying potassium channel KCNH2 (Homo sapiens), Q12809. U2OS, BacMam KCNH2, thallium flux FluxOr; stronger effect = lower value. activity change, % at 1.84 µM. 340,000 tested, 0.37% active;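 active = maximum activity change below -70%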
Target sequence (Q12809 whole entry, looked up): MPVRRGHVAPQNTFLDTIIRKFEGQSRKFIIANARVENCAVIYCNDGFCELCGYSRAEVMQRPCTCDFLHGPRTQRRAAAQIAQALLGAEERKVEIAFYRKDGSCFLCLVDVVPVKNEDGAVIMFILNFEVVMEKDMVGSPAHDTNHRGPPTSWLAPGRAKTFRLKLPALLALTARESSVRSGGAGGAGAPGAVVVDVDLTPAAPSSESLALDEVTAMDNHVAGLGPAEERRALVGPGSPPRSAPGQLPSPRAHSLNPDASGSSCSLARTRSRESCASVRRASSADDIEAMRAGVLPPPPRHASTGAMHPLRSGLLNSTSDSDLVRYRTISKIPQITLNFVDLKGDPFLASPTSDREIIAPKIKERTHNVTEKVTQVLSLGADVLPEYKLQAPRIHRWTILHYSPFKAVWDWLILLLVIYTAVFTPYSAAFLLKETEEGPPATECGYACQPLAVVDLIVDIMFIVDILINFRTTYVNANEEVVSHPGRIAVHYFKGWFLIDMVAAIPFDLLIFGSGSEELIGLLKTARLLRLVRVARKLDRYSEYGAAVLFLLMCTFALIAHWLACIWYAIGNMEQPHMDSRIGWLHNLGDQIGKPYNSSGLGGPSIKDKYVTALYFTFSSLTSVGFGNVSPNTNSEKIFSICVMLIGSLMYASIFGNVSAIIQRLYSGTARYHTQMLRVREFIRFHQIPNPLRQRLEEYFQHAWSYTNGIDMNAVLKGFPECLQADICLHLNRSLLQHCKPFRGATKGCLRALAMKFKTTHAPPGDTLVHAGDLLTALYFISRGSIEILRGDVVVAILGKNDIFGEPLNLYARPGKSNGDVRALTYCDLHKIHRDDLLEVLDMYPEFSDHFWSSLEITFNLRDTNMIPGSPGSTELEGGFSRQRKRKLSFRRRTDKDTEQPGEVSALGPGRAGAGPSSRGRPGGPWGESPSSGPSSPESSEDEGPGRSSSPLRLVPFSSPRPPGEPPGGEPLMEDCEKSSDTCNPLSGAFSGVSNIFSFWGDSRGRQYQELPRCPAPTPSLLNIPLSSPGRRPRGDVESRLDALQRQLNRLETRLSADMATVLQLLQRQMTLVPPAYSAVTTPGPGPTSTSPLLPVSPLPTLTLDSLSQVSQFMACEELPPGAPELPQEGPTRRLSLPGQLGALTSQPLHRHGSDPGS
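U2OS cells were transduced with wild-type KCNH2 virus (2.03 x 10^8 / mL) for 4 h at room temperature, then cultured overnight at 37 C. Thallium flux was read with FluxOr dye. Rate constants were normalized to DMSO controls.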
TRPML1 agonist: qHTS for Agonists of the Human Mucolipin Transient Receptor Potential 1 (TRPML1); TRPML1-expressing cells, Ca2+ dye fluorescence, FDSS; activation, % (no concentration beside the values); 410,000 tested, 0.12% active; in the data active = activation above about 50%
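Cells: TRPML1-DL, 1X Tet inducer, ~16 h at 37 degrees C/5% CO2. Dye: ABD Ca8 no-wash + quencher, 45-90 min RT. Read: 10 s baseline, compound add, 110 s agonist phase; 54-4 EC80 (4uM final), 110 s antagonist phase.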
TRPML1 inh: qHTS for Inhibitors of the Human Mucolipin Transient Receptor Potential 1 (TRPML1) | activity change, negative = inhibition, % (concentration not given with the values) | TRPML1-inducible cells, Ca2+ dye fluorescence, FDSS; stronger effect = lower value; inhibition of EC80 agonist-evoked calcium signal | 390,000 tested, 0.02% active | AID 624415, 2012; in the data active = activity change below about -50%;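 also: stimulus is agonist 54-4 at its EC80 concentration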
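Tet-induced TRPML1-DL cells loaded with Ca8 no-wash calcium dye were read kinetically on FDSS. Compound addition was followed by EC80 agonist 54-4 (4 uM final); inhibition was read over 110 s.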
Numbers stand for hits; – = inactive; ? = inconclusive; · = no result given; ! = not confirmed by another sample.

SMILES	KCNH2 3.1 block	Glioma ERSR ind	TSG101-PTAP inh	KCNH2 WT inh	TRPML1 agonist	TRPML1 inh
Cc1c(C(=O)N(C)Cc2nccs2)sc2ncnc(NCC3CCCO3)c12 (stereo not drawn)	·	–	·	·	·	·
O=C(COc1ccc(Cl)cc1Cl)N/N=C/c1ccc(OC2OC(CO)C(O)C(O)C2O)cc1 (stereo not drawn)	-157	–	–	-151	–	–
CSc1ccc(C(=O)N2CCc3c(cnc(C)c3CNC(=O)c3cncs3)C2)cc1	·	–	·	·	·	·
CCc1ccc(NC(=O)c2sc3nc4n(c(=O)c3c2C)CCC4)cc1	-90.6	–	–	–	–	–
COCc1c(C(=O)N2CCN(c3ccccc3)CC2)cnn1-c1nccc(-c2ccco2)n1	·	–	·	·	·	·
CCCCCCCN1C(Nc2ccccc2)=NC[C@@H]1Cc1ccccc1	-109	–	–	–	–	–
O=S(=O)(/C=C/c1ccccc1)N1CCC(n2c(C3CCCO3)nc3cccnc32)CC1 (stereo not drawn)	·	–	·	·	·	·
Cc1cc(C)nc(NC(=O)CSc2nc3ccccc3s2)n1	–	–	–	–	–	–
Cc1c(C(=O)NC2CCCCCC2)sc2ncnc(NCC3CCCO3)c12 (stereo not drawn)	·	–	·	·	·	·
CCN(CCCNC(=O)Cn1ncc2c(=O)oc3ccccc3c21)c1cccc(C)c1	-180.1	–	–	-165.2	–	–
COc1ccc(C2C(C#N)=C(N)Nc3nc4ccccc4n32)cc1 (stereo not drawn)	–	–	–	-113	–	–
CCNCCC(CCC(C)C)c1ccc2c(c1)OCO2 (stereo not drawn)	-99	–	–	-79	–	–
O=C(CCCN1C(=O)/C(=C\c2ccccc2)SC1=S)Nc1ccc(O)cc1C(=O)O	-115.6	–	–	–	–	–
Cc1ccc(C(=O)NCc2ccc3c(c2)OCO3)cc1S(=O)(=O)N1CCOCC1	–	–	–	–	–	–
CN1CCc2c(c3ccccc3n2Cc2ccccc2)C1	-77.4!	–	–	–	–	–
Brc1ccc(CN2CCN(Cc3c[nH]c4ccccc34)CC2)cc1	–	–	–	–	–	–
COc1ccc(SCC(Cc2ccccc2)N2CCN(CCc3ccccc3)CCC2=O)cc1 (stereo not drawn)	·	–	·	·	–	–
Cc1[nH]c2c(F)cccc2c1CC(=O)NCCN1Cc2ccccc2OC(C)C1 (stereo not drawn)	·	–	·	·	·	·
O=C(CN1CCC(n2nnc3cc(F)ccc32)CC1)NC1CC1	–	–	–	–	–	–
O=[N+]([O-])c1ccc(CN2CCN(Cc3c[nH]c4ccccc34)CC2)cc1	-77	–	–	–	–	–
O=C1N2CCSC2=NC1(Nc1ccccn1)C(F)(F)F (stereo not drawn)	–	–	–	–	?	–
Cn1c(N)c(C(=O)c2cc(-c3ccccn3)nc3ccccc23)c(=O)[nH]c1=O	–	–	–	-101.2	–	–
COc1ccc(-c2cc(C)no2)cc1S(=O)(=O)N1CCN(c2ccc([N+](=O)[O-])cc2)CC1	-105.7	–	–	-77.6	–	–
O=C(CCN1CCN(CCO)CC1)Nc1ccc(OCc2ccccc2)cc1	–	–	–	–	–	–
COc1cc2c(NC3CCN(C(C)C)CC3)nc(N3CCCN(C)CC3)nc2cc1OCCOCCN(C)C	·	–	·	·	–	·
SMILES	KCNH2 3.1 block	Glioma ERSR ind	TSG101-PTAP inh	KCNH2 WT inh	TRPML1 agonist	TRPML1 inh
CC(C)(O)C(=O)NNC(=S)Nc1cccc(C(F)(F)F)c1	-94	–	–	–	–	–
O=C(COC(=O)/C=C/c1ccc([N+](=O)[O-])cc1)NC(c1ccccc1)c1ccccc1	–	–	–	-133	–	–
O=C(CCc1ccc(O)c(O)c1)N/N=C/c1ccc2c(c1)OCO2	–	22µM	–	–	–	–
Clc1ccc(Nc2nc3cccnc3s2)cc1	–	–	–	–	–	–
CCc1ccccc1N(C)S(=O)(=O)c1ccc2[nH]cc(C(=O)N3CCc4ccccc43)c(=O)c2c1	-85	–	–	–	–	–
Cc1ccc(CNC(=O)CCc2c(C)nc3c(c(C)nn3-c3ccc(C)cc3)c2C)cc1	–	–	–	–	–	–
Cc1cc(=O)oc2cc(NC(=O)C(CCCN=C(N)N)NC(=O)OCc3ccccc3)ccc12 (stereo not drawn)	–	–	–	–	–	-52.0
Cc1cc(C)n(Cc2cccc(C(=O)NCC3Cc4cccc(-c5ncccn5)c4O3)c2)n1 (stereo not drawn)	·	–	·	·	·	·
Nc1ccc(N)c([N+](=O)[O-])c1	·	–	·	·	·	·
O=C(Nc1nnc(-c2ccc(Cl)cc2)o1)c1nc2ccccc2s1	–	–	–	–	86.7	–
O=C(c1cnsn1)N1CCOc2ccc(CN3CCOCC3)cc2C1	·	–	·	·	·	·
Cc1cc(N2CCN(c3nc4ccccc4s3)CC2)n2ncnc2n1	-71.8	–	–	–	–	–
Cc1cccc(N(C)S(=O)(=O)c2ccc3[nH]cc(C(=O)N4CCOCC4)c(=O)c3c2)c1	–	–	–	–	–	–
CCCCNc1ccc2c3c(cccc13)C(=O)N(CCCC)C2=O	–	–	?	–	110	–
O=S(=O)(c1ccccc1)N1CCC(O)(CSc2ccc(Cl)cc2)CC1	–	–	–	–	–	–
COC(=O)c1oc2ccccc2c1NC(=O)/C=C/C(=O)O	-74	–	–	–	–	–
O=C(O)c1ccc(Nc2nc3ccccc3nc2NS(=O)(=O)c2ccc(F)cc2)cc1	–	?	–	–	–	–
CC(=O)c1cccc(OCC(O)CNCCc2ccc(Cl)cc2)c1 (stereo not drawn)	–	–	–	–	–	–
CNC(=O)c1ccccc1Sc1ccc2c(/C=C/c3ccccn3)n[nH]c2c1	·	–	·	·	·	·
CCN1/C(=C\c2ccc3cc(C)ccc3[n+]2CC)Sc2cc(C)c(C)cc21	–	–	–	-126	–	–
O=C(NCCc1cccnc1)c1cnn(-c2ncc3c(n2)-c2ccccc2CC3)c1C1CC1	·	–	·	·	·	·
Cc1ccc(S(=O)(=O)N2C=CC(C(F)(F)F)=NCC2)cc1	–	–	–	-76.5	–	–
COc1ccccc1CN1CCC(n2cc(C(=O)N3CCCCC3)nn2)CC1	·	–	·	·	·	·

High-throughput results as filed in PubChem BioAssay.
